Results on eight compounds are retold here after PubChem BioAssay (NCI).

Some test systems named below: NCI-H23 lung; NCI-H226 lung; NCI-H322M lung; HOP-62 NSCLC; NCI-H460 lung; A549/ATCC NSCLC; 786-0 renal; COLO 205 colon; DU-145 prostate; K-562 leukemia; MALME-3M melanoma; MDA-MB-231 breast; RXF 393 renal; SF-268 CNS; SF-295 CNS; SF-539 CNS; UACC-257 melanoma; M14 melanoma.
Assay in all cases: NCI-60 one-dose screen, 48 h (100 = growth as untreated, 0 = no growth, -100 = all killed)
What all share (conditions): 10 µM unless noted

Compounds without any hit were thinned out: in the full panel of roughly 83,000, 20% have a hit.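 Cells were grown in 96-well plates and exposed to the test compound at a single concentration for 48 hours; results are reported as percent growth, with values below 10 considered active.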 Values without a mark were called inactive. Calls of active or inactive are those of the source.

With `O=P(OCCCl)(OCCCl)C(O)c1ccccc1Cl` (centres undefined), the growth in the experiment on NCI-H23 lung was 106%; in the experiment on NCI-H226 lung, 100%; in the experiment on NCI-H322M lung, 97%; in the experiment with HOP-62 NSCLC, 96.2%; with NCI-H460 lung, 115%; with A549/ATCC NSCLC, 111%. For the same compound, the growth was 110% with 786-0 renal; 101% in the experiment on COLO 205 colon; 112% in the experiment on DU-145 prostate; 96.6% in the experiment with K-562 leukemia; 96.7% in the experiment on MALME-3M melanoma; 108% with MDA-MB-231 breast. Also, the growth with RXF 393 renal was 125%; in the experiment with SF-268 CNS it was 103%; in the experiment with SF-295 CNS it was 102%; in the experiment with SF-539 CNS, 98.1%; in the experiment with UACC-257 melanoma, 137%; in the experiment on M14 melanoma, 105%.
As to `CN(C)CCOC(=O)C(C)(C)C`, the growth in the experiment on NCI-H23 lung was 114%; with NCI-H226 lung it was 98%; in the experiment on NCI-H322M lung it was 107%; with HOP-62 NSCLC, 112%; with NCI-H460 lung, 103%; with A549/ATCC NSCLC, 101%. In addition, the growth is 110% with 786-0 renal; 116% in the experiment with COLO 205 colon; 122% in the experiment on DU-145 prostate; 101% in the experiment with K-562 leukemia; 105% in the experiment with MALME-3M melanoma; 93.9% in the experiment with MDA-MB-231 breast. The growth in the experiment with RXF 393 renal is 102%; with SF-268 CNS, 121%; in the experiment with SF-295 CNS, 108%; with SF-539 CNS it was 109%; with UACC-257 melanoma, 92.5%; in the experiment with M14 melanoma it was 98.3%.
Turning to `COc1cc(-c2nn(-c3ccc(NC(=O)c4ccc(Cl)c(C(F)(F)F)c4)cc3)cc2-c2ccncc2)ccc1Cl`, the growth with NCI-H23 lung is 18.7%; in the experiment on NCI-H226 lung it was 55.5%; in the experiment on NCI-H322M lung, 55.9%; in the experiment on HOP-62 NSCLC, 5.59% (active); in the experiment on NCI-H460 lung it was 11.9%; in the experiment with A549/ATCC NSCLC, 29%. The growth in the experiment on 786-0 renal is -84.5% (active); in the experiment on COLO 205 colon, -22.4% (active); in the experiment with DU-145 prostate, 45.2%; with K-562 leukemia, 8.48% (active); in the experiment on MALME-3M melanoma, 14.9%; with MDA-MB-231 breast it was 3.94% (active). The growth in the experiment on RXF 393 renal was -56.3% (active); with SF-268 CNS, 43.8%; with SF-295 CNS, -33.2% (active); in the experiment on SF-539 CNS it was 13%; in the experiment with UACC-257 melanoma it was 54.2%; with M14 melanoma it was -44.3% (active).
Consider `CCOC1=C(Cl)C(=O)C(OCC)=C(Cl)C1=O`, for which the growth in the experiment on NCI-H23 lung was 107%; with NCI-H226 lung, 103%; with NCI-H322M lung, 94.7%; in the experiment on HOP-62 NSCLC it was 97.6%; in the experiment with NCI-H460 lung, 109%; with A549/ATCC NSCLC, 108%. Further, the growth in the experiment on 786-0 renal is 97.9%; with COLO 205 colon it was 104%; in the experiment with DU-145 prostate it was 106%; with K-562 leukemia, 82.5%; in the experiment with MALME-3M melanoma, 103%; in the experiment with MDA-MB-231 breast, 103%. Besides, the growth with RXF 393 renal is 105%; in the experiment on SF-268 CNS, 107%; with SF-295 CNS, 96.4%; with SF-539 CNS, 101%; with UACC-257 melanoma, 103%; in the experiment on M14 melanoma it was 110%.
As for `COc1cc(-c2nn(-c3ccc(NC(=O)Nc4ccc(Cl)c(Cl)c4)cc3)cc2-c2ccncc2)ccc1Cl`, the growth in the experiment with NCI-H23 lung is 22.9%; in the experiment with NCI-H226 lung it was 52.6%; with NCI-H322M lung it was 68.4%; in the experiment with HOP-62 NSCLC, 47.5%; in the experiment with NCI-H460 lung it was 7.14% (active); with A549/ATCC NSCLC it was 25.8%. For the same compound, the growth in the experiment on 786-0 renal was 4.3% (active); in the experiment with COLO 205 colon, 20.1%; in the experiment on DU-145 prostate it was 40.8%; in the experiment with K-562 leukemia, 17.2%; in the experiment with MALME-3M melanoma it was 57.2%; in the experiment on MDA-MB-231 breast it was 43.3%. The growth was 22.6% in the experiment with RXF 393 renal; 44.3% in the experiment with SF-268 CNS; 3.1% (active) in the experiment with SF-295 CNS; 54% in the experiment with SF-539 CNS; 56.5% with UACC-257 melanoma; 24.5% with M14 melanoma.
For `N#Cc1c2cccnc2c2nnc3cc(Cl)c(Cl)cc3n12`, the growth in the experiment on NCI-H23 lung is -20.2% (active); with NCI-H226 lung, 79.6%; with NCI-H322M lung, 44.5%; in the experiment with HOP-62 NSCLC it was 26.1%; in the experiment with NCI-H460 lung, 34.2%; in the experiment on A549/ATCC NSCLC, 83%. The growth is 81.2% with 786-0 renal; 85.8% in the experiment with COLO 205 colon; 36.4% with DU-145 prostate; 5.64% (active) in the experiment on K-562 leukemia; 25.6% in the experiment with MALME-3M melanoma; 2.64% (active) in the experiment with MDA-MB-231 breast. Further, the growth in the experiment with RXF 393 renal was -3.12% (active); in the experiment with SF-268 CNS, 16.8%; in the experiment on SF-295 CNS it was 80.8%; in the experiment with SF-539 CNS, 35.1%; with UACC-257 melanoma, 73.1%; in the experiment with M14 melanoma it was 78.1%.
`CCOC(=O)c1sc(NS(=O)(=O)c2ccccc2)nc1C`: the growth in the experiment on NCI-H23 lung was 109%; in the experiment with NCI-H226 lung, 106%; with NCI-H322M lung, 122%; with HOP-62 NSCLC, -99.5% (active); in the experiment on NCI-H460 lung, 109%; in the experiment with A549/ATCC NSCLC it was 103%. The growth was 89.4% in the experiment with 786-0 renal; 120% in the experiment on COLO 205 colon; 145% with DU-145 prostate; 144% in the experiment with K-562 leukemia; 120% with MALME-3M melanoma; 107% with MDA-MB-231 breast. Besides, the growth in the experiment with RXF 393 renal is 114%; with SF-268 CNS it was 114%; with SF-295 CNS it was 133%; in the experiment with SF-539 CNS it was 101%; in the experiment on UACC-257 melanoma, 110%; in the experiment with M14 melanoma, 107%.
In the case of `CC(C)CCCCCOC(=O)c1ccccc1SSc1ccccc1C(=O)OCCCCCC(C)C`, the growth in the experiment with NCI-H23 lung is 108%; with NCI-H226 lung, 97.3%; in the experiment with NCI-H322M lung, 132%; in the experiment with HOP-62 NSCLC, 99.8%; in the experiment on NCI-H460 lung, 108%; in the experiment with A549/ATCC NSCLC, 99.2%. The growth in the experiment with 786-0 renal was 104%; with COLO 205 colon, 109%; in the experiment on DU-145 prostate, 112%; in the experiment with K-562 leukemia, 96.3%; in the experiment with MALME-3M melanoma, 110%; in the experiment on MDA-MB-231 breast it was 99.5%. Besides, the growth in the experiment with RXF 393 renal is 120%; in the experiment with SF-268 CNS, 110%; in the experiment on SF-295 CNS, 105%; with SF-539 CNS, 99.4%; in the experiment on UACC-257 melanoma, 102%; with M14 melanoma, 104%.
